In PubChem BioAssay (NCATS):
Records with an inconclusive call do not appear. Active and inactive are the calls of the source. Unless noted, calls follow the shape of the dose curve; as a rule, active = well fitted curve in either direction with a large enough effect (not every such curve was filed as active); inconclusive = small, poorly fitted or top-dose-only effect, or another doubt; inactive = flat fitted curve, though single readings scatter.

Legend:
[1] = AP1 Signaling Pathway (AID 357); details: ME-180 AP-1-bla reporter, EGF-induced, beta-lactamase ratio, 5 h; at 17.2 µM (top of the series) unless noted;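 also: ME-180 reporter cells stimulated with EGF at its EC50 level; % is scaled to controls: 0 for no effect and ±100 for the full control effect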
In short: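 Modulation of EGF-driven AP-1 transcription was assessed with a beta-lactamase reporter in ME-180 cells. Compound and EC50 EGF were co-incubated 5 hours at 37 °C before 2.5-hour CCF4 loading at room temperature and dual-emission reading.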

[2] = target: Cytochrome P450 1A2 (Homo sapiens) (UniProt P05177); assay: p450-cyp1a2 (AID 410; calls by dose curve; also: potency is read from the fitted curve at half-maximal effect;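 as to activity change, negative = inhibition: -100% = full effect of reference inhibitor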)
In short: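 Luminescent readout of luciferin formed from Luciferin-ME by human CYP1A2; data normalized against complete inhibition by 57 uM furafylline. Enzyme 20nM, substrate 100uM at Km, 100mM KPO4 buffer, 60 min reaction at room temperature.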

[3] = Stat Signaling Pathway (AID 446); details: ME-180 (cervical carcinoma) SIE beta-lactamase reporter, IL-6 stimulated, 5 h; at 17.2 µM (top of the series) unless noted;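 also: ME-180 cervical cancer cells given 40 pM IL-6 alongside compound; SIE-controlled beta-lactamase reporter measured as 460/530 nm FRET emission ratio; % is scaled to controls: 0 for no effect and ±100 for the full control effect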
In short: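 IL-6/STAT signaling read in ME-180 cells via an SIE beta-lactamase reporter. Stimulus was 40 pM IL-6 (its AC50) for 5 hrs, so both activation and inhibition register.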

[4] = target: Mitogen-activated protein kinase 10 (Mus musculus) (UniProt Q61831); assay: JNK3 AlphaScreen Assay (AID 530);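 also: kinase came from lysate of stimulated human HepG2 cells; signal reports phosphorylation of biotinylated GST-cJun 1-79 at Ser73 with 10 µM ATP; % is scaled to controls: 0 for no effect and ±100 for the full control effect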
In short: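 Inhibitors reduce antibody binding to phosphorylated biotin-cJun, lowering AlphaScreen luminescence. Lysates from HepG2 cells pre-activated by IL-1beta plus TNF-alpha supplied JNK3; compounds were titrated.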

[5] = target: 3',5'-cyclic-AMP phosphodiesterase 4B (Homo sapiens) (UniProt Q07343); assay: qHTS Assay for Inhibitors of PDE-IV (AID 607; active = well fitted activation curve with a large enough effect in the main read-out, with a control signal flat, not every such curve was filed as active; also: % of control where 0% means no effect)
In short: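 Live HEK293 cells with a modified cyclic nucleotide-gated (CNG) channel report intracellular cAMP via membrane-potential dye fluorescence (ex 535/em 590 nm). Endogenous PDE-IV was targeted. Compounds were tested at up to 22.9 uM final; RO 20-1724 100 uM served as control.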

[6] = NFAT Signaling Pathway (AID 444); details: Jurkat NFAT-bla M1, carbachol, beta-lactamase ratio, 5 h; at 17.2 µM (top of the series) unless noted;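 also: carbachol stimulus at about its EC50 of 1 µM final; % is scaled to controls: 0 for no effect and ±100 for the full control effect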
In short: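 Jurkat cells carrying an NFAT-driven β-lactamase reporter and co-transfected muscarinic M1 receptor were treated with compound plus carbachol (1 uM final, an EC50 level) for 5 h at 37 °C. CCF4 loading followed for 1 h at RT; 460/530 nm ratio gave %activity.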

[7] = target: Glucocorticoid receptor (Homo sapiens) (UniProt P04150); assay: GR-GFP Redistribution (AID 450;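 active = compounds whose dose series gives a full or clear partial fitted curve of increased nuclear translocation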; also: potency is read from the fitted curve at half-maximal effect)
[8] = target: Glucocorticoid receptor (Homo sapiens) (UniProt P04150); assay: GR-EFC Redistribution (AID 451; calls by dose curve; also: potency is read from the fitted curve at half-maximal effect); details: CHO-K1 GR-EFC translocation, beta-gal luminescence, 2 h
In short: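 CHO-K1 cells stably expressing nuclear-localized β-gal enzyme acceptor and GR fused C-terminally to the enzyme donor fragment; ligand-driven nuclear translocation restores β-gal by complementation. Compounds titrated up to 46 uM final, 2 h at 37 °C; luminescence read.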

[9] = target: Guanine nucleotide-binding protein G(i) subunit alpha-1 (Homo sapiens) (UniProt P63096); assay: qHTS Assay for Inhibitors of RGS12 GoLoco Motif Activity (Green Fluorophore) (AID 879; active = well fitted curve in the direction sought with a large enough effect; an effect the other way counts as inactive or inconclusive;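 also: 0% = labeled peptide with Gαi1 and full inhibition = labeled peptide alone without protein; negative values mean loss of peptide binding seen as reduced polarization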)
In short: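 Fluorescence polarization assay: 50 nM Gαi1 with 10 nM FITC-labeled RGS12 GoLoco peptide in 10 mM Tris pH 7.5, 150 mM NaCl, 0.1 mM GDP, 0.05% NP40, 10 min at room temperature with compound.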

[10] = target: Cytochrome P450 3A4 (Homo sapiens) (UniProt P08684); assay: qHTS Assay for Activators of Cytochrome P450 3A4 (AID 885; active = well fitted curve in the direction sought with a large enough effect; an effect the other way counts as inactive or inconclusive; also: nearly all actives have a fitted effect of over 65% in size)
In short: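 Quantitative HTS format: compounds preincubated with 20nM human CYP3A4 and Luciferin-PPXE substrate at KM, reaction started by NADPH regeneration, stopped after 60 min, luciferase luminescence read 20 min later.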

[11] = qHTS Assay for Identification of Small Molecule Agonists for Thrombopoietin (TPO) Signaling Pathway (AID 917; active = well fitted curve in the direction sought with a large enough effect; an effect the other way counts as inactive or inconclusive; also: % is scaled to controls: 0 for no effect and ±100 for the full control effect)
In short: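 We measured Glycoprotein IIb promoter–luciferase output in IL-3-starved Ba/F3 murine cells expressing the human TPO receptor after 24 hrs at 37 C with compounds and 26 pM TPO.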

[12] = target: Muscarinic acetylcholine receptor M1 (Rattus norvegicus) (UniProt P08482); assay: qHTS Assay for Antagonists of Acetylcholine Muscarinic M1 Receptor: Kinetic Measurement of Intracellular Calcium Response (AID 943; active = well fitted curve in the direction sought with a large enough effect; an effect the other way counts as inactive or inconclusive; also: potency is read from the fitted curve at half-maximal effect; nearly all actives have a fitted effect of over 75% in size)
In short: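 Rat M1-CHO cells, 2000/well, overnight → Fluo-4 no-wash dye with probenecid, 1 h 37C → compound 10 min, room temp → basal read 6 s → carbachol EC80 (100 nM) → 4 min kinetic read; peak/basal.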

[13] = target: Muscarinic acetylcholine receptor M1 (Rattus norvegicus) (UniProt P08482); assay: qHTS Assay for Antagonists of Acetylcholine Muscarinic M1 Receptor: Measurement of IP-One Response (AID 944; active = well fitted curve in the direction sought with a large enough effect; an effect the other way counts as inactive or inconclusive; also: nearly all actives have a fitted effect of over 75% in size; also: potency is read from the fitted curve at half-maximal effect)
In short: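 M1-CHO (rat), 2000 cells/well, overnight recovery; cpd 10 min; carbachol EC80 (200 nM), 30 min, HEPES buffer + 50 mM LiCl pH 7.4; IP-One HTRF, Ex 337, Em 620/665 nm.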

[14] = target: Pyruvate kinase (Leishmania mexicana) (UniProt Q27686); assay: qHTS Validation Assay for Inhibitors of Leishmania Mexicana Pyruvate Kinase (AID 945; active = well fitted curve in the direction sought with a large enough effect; an effect the other way counts as inactive or inconclusive;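 also: 0% = DMSO only neutral control wells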)
In short: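 Read-out: luminescence from PKLight stop/detection reagent, data normalized to DMSO. Reaction: 0.2 nM E451W LmPYK, 0.5 mM PEP, 0.1 mM ADP, pH 7.2, 1 h room temperature.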

[15] = target: Pyruvate kinase PKM (Homo sapiens) (UniProt P14618); assay: qHTS Assay for Activators of Human Muscle Pyruvate Kinase (AID 954; active = well fitted curve in the direction sought with a large enough effect, not every such curve was filed as active;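 also: 0% = uninhibited enzyme and -100% = no enzyme or full thiadiazolimine inhibition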)
In short: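 Enzyme was run at intermediate activity so both inhibitors and activators could be detected. ATP formed from ADP and PEP by 0.1 nM human PKM2 during a 1 h room-temperature incubation was quantified by coupled luciferase luminescence.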

[16] = target: Alpha-galactosidase A (Homo sapiens) (UniProt P06280); assay: Counterscreen for Glucocerebrosidase Inhibitors: qHTS Assay for Human alpha-Galactosidase at pH 4.5 (AID 992; active = well fitted curve in the direction sought with a large enough effect; an effect the other way counts as inactive or inconclusive; also: 0% is about no effect)
In short: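 Read-out is 4-methylumbelliferone fluorescence (365 nm excitation, 440 nm emission) after a pH 10 NaOH/glycine stop. Reactions held 2 nM enzyme and 80 uM substrate at pH 4.5 for 20 min at room temperature.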

[17] = target: Cytochrome P450 2C9 (Homo sapiens) (UniProt P11712); assay: qHTS Assay for Inhibitors and Substrates of Cytochrome P450 2C9 (AID 883; active = well fitted curve in the direction sought with a large enough effect; an effect the other way counts as inactive or inconclusive; also: nearly all actives have a fitted effect of over 60% in size; also: potency is read from the fitted curve at half-maximal effect)
In short: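 Human CYP2C9 (10nM) hydroxylated Luciferin-H (100uM, at its KM) to luciferin in 25mM KPO4. Compound was preincubated 10 min at 37C, then NADPH regeneration started a 60 min reaction at 37C. Luminescence was read after detection reagent, normalized to 57uM sulphaphenazole.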

[18] = target: Cytochrome P450 2D6 (Homo sapiens) (UniProt P10635); assay: qHTS Assay for Inhibitors and Substrates of Cytochrome P450 2D6 (AID 891; active = well fitted curve in the direction sought with a large enough effect; an effect the other way counts as inactive or inconclusive; also: potency is read from the fitted curve at half-maximal effect; nearly all actives have a fitted effect of over 60% in size)
In short: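 Human CYP2D6 (5 nM) with 30 uM Luciferin-ME EGE (at Km) in 100 mM KPO4, compound preincubated 10 min, then NADPH regeneration system for 60 min at room temperature. Luciferin read by luminescence; normalized to 1.43 uM quinidine.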

Chain of Glucocorticoid receptor (Homo sapiens) (P04150 whole entry, looked up, the tested form may be a part): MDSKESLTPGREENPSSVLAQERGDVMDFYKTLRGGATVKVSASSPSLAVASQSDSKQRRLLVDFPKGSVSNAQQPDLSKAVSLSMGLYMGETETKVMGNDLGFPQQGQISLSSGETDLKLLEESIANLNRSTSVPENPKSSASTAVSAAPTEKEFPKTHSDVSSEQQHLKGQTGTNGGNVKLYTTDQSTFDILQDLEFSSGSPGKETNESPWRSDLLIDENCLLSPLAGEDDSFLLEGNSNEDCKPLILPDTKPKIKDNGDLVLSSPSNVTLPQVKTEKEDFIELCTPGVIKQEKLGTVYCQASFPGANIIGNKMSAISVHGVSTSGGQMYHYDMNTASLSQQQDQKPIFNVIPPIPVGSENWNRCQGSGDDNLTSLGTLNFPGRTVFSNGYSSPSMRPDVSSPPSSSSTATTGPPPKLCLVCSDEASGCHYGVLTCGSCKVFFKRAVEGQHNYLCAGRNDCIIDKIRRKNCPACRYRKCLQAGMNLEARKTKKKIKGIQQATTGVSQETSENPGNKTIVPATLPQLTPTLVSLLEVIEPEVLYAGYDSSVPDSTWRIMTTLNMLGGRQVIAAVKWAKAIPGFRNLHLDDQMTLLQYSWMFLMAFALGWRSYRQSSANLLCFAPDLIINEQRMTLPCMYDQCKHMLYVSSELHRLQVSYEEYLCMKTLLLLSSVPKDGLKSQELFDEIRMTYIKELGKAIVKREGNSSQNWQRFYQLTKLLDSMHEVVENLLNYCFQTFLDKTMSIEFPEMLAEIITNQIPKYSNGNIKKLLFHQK
Chain of 3',5'-cyclic-AMP phosphodiesterase 4B (Homo sapiens) (Q07343 whole entry, looked up): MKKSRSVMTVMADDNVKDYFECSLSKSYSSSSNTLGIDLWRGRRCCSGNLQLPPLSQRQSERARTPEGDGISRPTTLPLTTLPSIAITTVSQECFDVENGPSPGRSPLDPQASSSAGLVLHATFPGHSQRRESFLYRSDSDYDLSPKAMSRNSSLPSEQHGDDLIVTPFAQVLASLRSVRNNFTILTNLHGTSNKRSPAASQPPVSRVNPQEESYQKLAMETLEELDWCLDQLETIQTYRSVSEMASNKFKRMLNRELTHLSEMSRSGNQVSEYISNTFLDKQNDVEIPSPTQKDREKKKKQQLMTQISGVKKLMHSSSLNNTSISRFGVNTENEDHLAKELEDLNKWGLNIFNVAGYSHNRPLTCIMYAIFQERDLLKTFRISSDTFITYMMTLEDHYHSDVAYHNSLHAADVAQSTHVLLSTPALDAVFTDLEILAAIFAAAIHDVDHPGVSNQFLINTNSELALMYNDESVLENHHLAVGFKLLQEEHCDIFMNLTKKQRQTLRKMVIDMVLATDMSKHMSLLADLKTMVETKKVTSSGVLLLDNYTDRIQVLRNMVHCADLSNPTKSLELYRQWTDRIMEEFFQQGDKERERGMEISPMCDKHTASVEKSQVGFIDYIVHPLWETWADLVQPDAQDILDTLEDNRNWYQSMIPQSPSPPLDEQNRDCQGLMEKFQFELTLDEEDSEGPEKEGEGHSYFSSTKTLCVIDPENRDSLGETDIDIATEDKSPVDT
Chain of Cytochrome P450 1A2 (Homo sapiens) (P05177 whole entry, looked up): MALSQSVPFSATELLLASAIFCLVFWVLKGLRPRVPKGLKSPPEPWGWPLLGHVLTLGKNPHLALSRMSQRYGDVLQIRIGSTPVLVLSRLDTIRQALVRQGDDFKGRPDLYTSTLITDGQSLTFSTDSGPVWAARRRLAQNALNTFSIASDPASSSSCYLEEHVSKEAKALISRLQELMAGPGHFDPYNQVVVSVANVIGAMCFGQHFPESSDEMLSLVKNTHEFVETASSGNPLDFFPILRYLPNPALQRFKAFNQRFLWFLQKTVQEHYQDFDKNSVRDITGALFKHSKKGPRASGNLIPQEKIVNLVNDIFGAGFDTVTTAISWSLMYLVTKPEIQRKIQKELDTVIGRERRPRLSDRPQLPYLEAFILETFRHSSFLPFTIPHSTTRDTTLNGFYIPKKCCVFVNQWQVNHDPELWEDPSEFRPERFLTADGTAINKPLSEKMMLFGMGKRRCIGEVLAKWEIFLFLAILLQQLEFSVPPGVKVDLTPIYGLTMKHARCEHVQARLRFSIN
Chain of Muscarinic acetylcholine receptor M1 (Rattus norvegicus) (P08482 whole entry, looked up): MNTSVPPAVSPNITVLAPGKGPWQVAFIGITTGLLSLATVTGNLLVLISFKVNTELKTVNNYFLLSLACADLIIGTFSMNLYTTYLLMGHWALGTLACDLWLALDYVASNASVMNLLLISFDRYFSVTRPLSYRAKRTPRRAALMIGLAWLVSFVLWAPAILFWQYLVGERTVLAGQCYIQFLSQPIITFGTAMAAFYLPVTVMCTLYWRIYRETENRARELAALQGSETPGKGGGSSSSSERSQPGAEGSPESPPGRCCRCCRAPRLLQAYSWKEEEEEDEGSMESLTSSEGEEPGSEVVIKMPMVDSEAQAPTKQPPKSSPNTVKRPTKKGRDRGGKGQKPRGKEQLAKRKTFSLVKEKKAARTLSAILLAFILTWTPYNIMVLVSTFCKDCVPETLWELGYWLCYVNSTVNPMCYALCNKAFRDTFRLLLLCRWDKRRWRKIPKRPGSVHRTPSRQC
Chain of Guanine nucleotide-binding protein G(i) subunit alpha-1 (Homo sapiens) (P63096 whole entry, looked up): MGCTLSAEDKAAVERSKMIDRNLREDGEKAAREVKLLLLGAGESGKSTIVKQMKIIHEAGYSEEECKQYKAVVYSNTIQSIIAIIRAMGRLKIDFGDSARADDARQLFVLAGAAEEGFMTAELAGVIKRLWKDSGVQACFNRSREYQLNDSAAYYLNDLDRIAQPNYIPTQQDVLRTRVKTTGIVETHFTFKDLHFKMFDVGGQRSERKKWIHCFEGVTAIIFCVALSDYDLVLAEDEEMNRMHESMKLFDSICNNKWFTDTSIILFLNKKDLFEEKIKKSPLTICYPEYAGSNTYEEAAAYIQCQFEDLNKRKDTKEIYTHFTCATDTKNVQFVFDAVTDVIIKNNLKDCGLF
Chain of Cytochrome P450 2C9 (Homo sapiens) (P11712 whole entry, looked up): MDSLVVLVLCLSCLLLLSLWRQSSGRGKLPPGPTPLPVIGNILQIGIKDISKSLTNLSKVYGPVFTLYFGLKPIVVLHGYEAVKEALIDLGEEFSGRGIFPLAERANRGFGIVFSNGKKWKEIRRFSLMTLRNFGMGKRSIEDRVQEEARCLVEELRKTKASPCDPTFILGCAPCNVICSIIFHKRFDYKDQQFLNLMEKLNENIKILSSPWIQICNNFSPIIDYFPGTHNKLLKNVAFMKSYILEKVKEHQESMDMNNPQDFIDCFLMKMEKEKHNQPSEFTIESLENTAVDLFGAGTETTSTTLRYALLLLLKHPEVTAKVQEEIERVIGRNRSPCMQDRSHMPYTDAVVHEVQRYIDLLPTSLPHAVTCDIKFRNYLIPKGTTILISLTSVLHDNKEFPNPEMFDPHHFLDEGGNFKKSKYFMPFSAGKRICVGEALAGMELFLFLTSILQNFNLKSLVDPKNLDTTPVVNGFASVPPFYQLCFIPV
Chain of Cytochrome P450 3A4 (Homo sapiens) (P08684 whole entry, looked up): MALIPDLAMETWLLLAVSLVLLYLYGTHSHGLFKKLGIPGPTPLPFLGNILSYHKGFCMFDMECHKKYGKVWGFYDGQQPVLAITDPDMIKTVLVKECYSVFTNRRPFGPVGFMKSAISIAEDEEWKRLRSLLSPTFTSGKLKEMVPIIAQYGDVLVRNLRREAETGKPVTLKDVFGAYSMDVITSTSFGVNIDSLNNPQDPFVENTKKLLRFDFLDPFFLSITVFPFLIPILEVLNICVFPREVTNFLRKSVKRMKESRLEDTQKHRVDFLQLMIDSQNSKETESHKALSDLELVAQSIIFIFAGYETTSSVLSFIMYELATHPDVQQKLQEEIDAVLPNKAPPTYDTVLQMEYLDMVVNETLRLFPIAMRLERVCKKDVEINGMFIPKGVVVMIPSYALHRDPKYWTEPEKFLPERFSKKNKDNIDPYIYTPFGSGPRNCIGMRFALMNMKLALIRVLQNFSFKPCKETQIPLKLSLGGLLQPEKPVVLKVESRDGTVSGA
Chain of Alpha-galactosidase A (Homo sapiens) (P06280 whole entry, looked up): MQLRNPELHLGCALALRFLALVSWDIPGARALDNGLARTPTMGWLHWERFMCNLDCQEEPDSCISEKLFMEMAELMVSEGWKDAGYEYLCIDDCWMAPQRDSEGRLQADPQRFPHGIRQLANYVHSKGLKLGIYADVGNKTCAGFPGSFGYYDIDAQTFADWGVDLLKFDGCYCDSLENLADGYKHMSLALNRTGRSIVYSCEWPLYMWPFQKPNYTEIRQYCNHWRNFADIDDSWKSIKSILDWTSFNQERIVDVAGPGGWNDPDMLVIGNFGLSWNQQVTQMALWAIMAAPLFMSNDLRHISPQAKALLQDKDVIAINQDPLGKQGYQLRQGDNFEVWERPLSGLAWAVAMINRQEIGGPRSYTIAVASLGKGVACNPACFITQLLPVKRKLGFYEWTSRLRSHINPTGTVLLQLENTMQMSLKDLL
Chain of Pyruvate kinase (Leishmania mexicana) (Q27686 2-499 E452W): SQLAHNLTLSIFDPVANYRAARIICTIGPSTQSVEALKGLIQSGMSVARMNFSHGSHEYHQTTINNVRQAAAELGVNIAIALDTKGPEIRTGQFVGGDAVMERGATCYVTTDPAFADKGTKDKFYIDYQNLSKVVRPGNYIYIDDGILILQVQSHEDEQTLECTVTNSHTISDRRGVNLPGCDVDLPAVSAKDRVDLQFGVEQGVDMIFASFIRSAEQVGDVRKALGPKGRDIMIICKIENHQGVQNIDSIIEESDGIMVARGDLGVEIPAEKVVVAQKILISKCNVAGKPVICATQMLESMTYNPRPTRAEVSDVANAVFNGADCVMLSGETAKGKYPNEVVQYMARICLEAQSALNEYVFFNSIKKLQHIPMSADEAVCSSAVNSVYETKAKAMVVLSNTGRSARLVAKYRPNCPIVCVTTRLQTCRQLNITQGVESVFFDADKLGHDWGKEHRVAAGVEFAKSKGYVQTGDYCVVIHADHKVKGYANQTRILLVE

N#Cc1ccc(OC(=O)c2ccc(N=C(N)N)cc2)cc1
inactive: activity change, negative = inhibition [1] -0.971% [at 7.69 µM] | activity, negative = inhibition [3] -5.61% [at 7.69 µM] | activity change, negative = inhibition [4] 1.07% [at 11.4 µM] | Potency [5]
active: Potency [2] 2.51 µM

Cc1ccc(N2C(=O)C3ON(c4ccccc4)C(c4ccncc4)C3C2=O)cc1 (stereo not given)
inactive: activity change, negative = inhibition [1] 5.13% | activity change, negative = inhibition [6] 9.45% | activity, negative = inhibition [3] -10.5%

CC1CCN(CC[C@@H]2CCCN2S(=O)(=O)c2cccc(O)c2)CC1
inactive: activity change, negative = inhibition [1] 2.33% [at 38 µM] | Potency [2] | activity, negative = inhibition [3] -6.42% [at 38 µM] | Potency [7] > 46 µM | Potency [8] > 46 µM | Potency [5] | outcome [9] | Potency [10] | Potency [11] | Potency [14] | outcome [15] | outcome [16]
active: Potency [12] 14.1 µM | Potency [13] 14.1 µM

CCN1CCC[C@@H]1CNC(=O)c1c(OC)ccc(I)c1O
active: Potency [2] 15.8 µM | Potency [18] 199 nM
inactive: activity change, negative = inhibition [1] -2.43% [at 38 µM] | activity, negative = inhibition [3] -4.45% [at 38 µM] | Potency [7] > 46 µM | Potency [8] > 46 µM | Potency [4] | Potency [5] | Potency [17]

COC(=O)c1ccc(-c2sc3nc(N4CCOCC4)c4c(c3c2N)CC(C)(C)OC4)o1
inactive: activity change, negative = inhibition [1] -12.7% | activity change, negative = inhibition [6] -1.53% | activity, negative = inhibition [3] 5.68%

Cc1cc(Cc2cc(Cc3cc(C)cc(C(C)(C)C)c3O)c(C)cc2C)c(O)c(C(C)(C)C)c1
inactive: activity change, negative = inhibition [1] -2.73% [at 7.69 µM] | activity change, negative = inhibition [2] -17.2% [at 2.29 µM] | activity, negative = inhibition [3] -3.85% [at 7.69 µM] | Potency [7] > 46 µM | Potency [8] > 9.22 µM | activity change, negative = inhibition [4] -4.33% [at 11.4 µM] | Potency [5]
active: Potency [17] 3.16 µM

COc1cccc2c1[C@@H]1CN(CCCCn3c(=O)[nH]c4c(sc5ncc(-c6ccccc6)nc54)c3=O)C[C@H]1CO2
active: Potency [2] 31.6 µM | Potency [12] 11.2 µM
inactive: activity change, negative = inhibition [1] 4.55% [at 38 µM] | activity, negative = inhibition [3] 22.8% [at 38 µM] | Potency [7] > 46 µM | Potency [8] > 46 µM | Potency [5] | outcome [9] | Potency [10] | Potency [13] | Potency [14] | outcome [15] | outcome [16]
